Records with an inconclusive call do not appear. Unmarked numbers belong to inactive results. Calls follow the shape of the dose curve; as a rule, active = well fitted activation curve with a large enough effect in the repeat runs; inconclusive = weak or mixed curves; inactive = flat fitted curve, though single readings scatter.
assay: A CellTox Green Cytotoxicity Assay to monitor cytotoxicity in HEK293 cells - 16 hour (AID 1224888); conditions: CellTox Green fluorescence; series mostly up to 76.8 µM; activity change: at the top concentration; also: nearly all actives have a fitted effect of over 35% in size
Text: National Center for Advancing Translational Sciences [NCATS]
NIH Chemical Genomics Center [NCGC]
U.S. Environmental Protection Agency [EPA]
National Institutes of Environmental Health Sciences [NIEHS]
National Toxicology Program [NTP]
Cell-based models are critical for drug discovery. Determining the natural cytotoxic effects resulting from test compounds is an essential research activity. A CellTox Green Cytotoxicity Assay to monitor cytotoxicity in real time of continues cell culture during 40 hours of the compound treatment was used to screen Tox21 10K library compounds in Hek293 cells. CellTox Green Cytotoxicity Assay is a nonlytic, homogeneous, biofluorescent method to measure cytotoxicity in cell culture after experimental manipulation. The assay system uses a proprietary asymmetric cyanine dye that is excluded from viable cells but preferentially stains the dead cell's DNA. […] Viable cells produce no appreciable increases in fluorescence. Therefore, the fluorescence signal produced by the binding interaction with dead cell DNA is proportional to cytotoxicity.
The mixture of Hek293 cell suspension and reagents were dispensed at 600cells/6 ul/well in 1536-well tissue culture treated black solid bottom plates using a Multidrop dispenser. After the assay plates were incubated at a 37 C/5% CO2 incubator for 5 hours, 23 nL of compounds dissolved in DMSO, positive and negative controls was transferred to the assay plate by a pintool work station. The plates were incubated at 37 C for 40 hours. The fluorescence intensity were measured at 0h, 8h, 16h, 24h, 32h and 40h time points using ViewLux plate reader during compound treatment.
% is scaled to controls: 0 for no effect and ±100 for the full control effect.

SMILES	activity change
CCCCC[Si](OCC)(OCC)OCC	-14.5%
O=S(=O)(O)c1cc(O)ccc1O	-11.6%
CCCCCN(CCCOC)C(=O)C(CCC(=O)O)NC(=O)c1ccc(Cl)c(Cl)c1 (stereo not given)	-14.3% [at 35.3 µM, active compounds read high]
NCCc1ccn[nH]1	-3.22% [at 35.3 µM, active compounds read high]
CCC(C)(CCC(C)C)C(=O)[O-].CCC(C)(CCC(C)C)C(=O)[O-].[Zn+2] (stereo not given)	3.67%
Nc1c(NC/C=C\COc2cc(CN3CCCCC3)ccn2)c(=O)c1=O	3.09% [at 15.8 µM, active compounds read high]
COc1ccc(OC)c(NC(=O)CC(C)=O)c1	8.52%
COc1cc2c3cc1Oc1cc(ccc1O)C[C@@H]1c4c(cc(OC)c(O)c4Oc4ccc(cc4)C[C@@H]3N(C)CC2)CC[N+]1(C)C	2.4% [at 35.3 µM, active compounds read high]
CC(=O)N1CCN(c2ccc(O)cc2)CC1	-0.104% [at 35.3 µM, active compounds read high]
Cc1nc([N+](=O)[O-])cn1-c1ccc([N+](=O)[O-])cc1	6.02% [at 35.3 µM, active compounds read high]
CN[C@@H]1[C@@H](O)[C@@H](O[C@@H]2[C@H](O)[C@H](O[C@H]3OC(CN)=CC[C@H]3N)[C@@H](N)C[C@H]2N)OCC1(C)O (stereo not given in full)	1.73% [at 35.3 µM, active compounds read high]
CC(=O)c1ccc2c(c1)CCCC2	-8.83%
CCc1nccnc1C	2.09%
C[C@H]1O[C@H](O[C@H]2[C@H](O)[C@@H](O)[C@@H](O[C@H]3[C@H](O)[C@@H](O)[C@H](O)O[C@@H]3CO)O[C@@H]2CO)[C@H](O)[C@@H](O)[C@@H]1N[C@H]1C=C(CO)[C@@H](O)[C@H](O)[C@H]1O	10.1% [at 35.3 µM, active compounds read high]
CCCCCCCCCCCCCC(=O)OC	-11.4%
Cc1ccc2c(c1)c1c3n2CCNC3CCC1 (stereo not given)	3.99% [at 35.3 µM, active compounds read high]
C[C@H](CCC(=O)NCC(=O)O)[C@H]1CC[C@H]2[C@@H]3[C@H](O)C[C@@H]4C[C@H](O)CC[C@]4(C)[C@H]3C[C@H](O)[C@]12C	4.77%
O=C1CC[C@H](C(=O)N2CCCCC2)N1	10.5% [at 35.3 µM, active compounds read high]
CCOC(=O)CC(CC(=O)OCC)(OC(C)=O)C(=O)OCC	-11.8%
O=C(O)Cc1cccc(-c2cc(CCCCCCc3ccc(O[C@H]4O[C@H](CO)[C@@H](O)[C@H](O)[C@@H]4O)c(-c4cccc(CC(=O)O)c4)c3)ccc2O[C@H]2O[C@H](CO)[C@@H](O)[C@H](O)[C@@H]2O)c1	-7.34% [at 0.29 µM, active compounds read high]

SMILES	activity change
C=CCOCC(CO)(COCC=C)COCC=C	-6.19% [at 35.3 µM, active compounds read high]
CNCc1ccccc1	-7.08% [at 35.3 µM, active compounds read high]
C[Si]1(C)N[Si](C)(C)N[Si](C)(C)N1	0.138%
CCCC(C)CC (stereo not given)	-0.624%
O=C(Oc1ccccc1C(=O)O)c1ccccc1O	3.15% [at 35.3 µM, active compounds read high]
Nc1cc(C(=O)O)ccc1Cl	-8.92%
CC(C)c1ccccc1O	15.4%
C1=C\CC/C=C\CC/1	10%
COc1ccc(N=Nc2cc(C)c(N=Nc3ccc(S(=O)(=O)O)cc3)cc2OC)cc1	-10.1%
C=C[C@@H](C)CCC=C(C)C	1.48%
BrC/C=C/CBr	4.41% [at 15.8 µM, active compounds read high]
CC(=O)OCCCc1ccccc1	1.44%
CCCCCCCCCOCC1CO1 (stereo not given)	0.165%
Nc1ccc(S(=O)(=O)Nc2ccccn2)cc1	0.893% [at 35.3 µM, active compounds read high]
CC(C)COC(=O)CC(C(=O)OCC(C)C)S(=O)(=O)O (stereo not given)	-15.1%
CCOC(=O)CCCCCCCCC(=O)OCC	0.419%
C=C(C)C(=O)OC1CC(C)CC(C)(C)C1 (stereo not given)	1.4%
COc1ccc(NS(=O)(=O)c2ccc(N)cc2)nn1	7.16% [at 35.3 µM, active compounds read high]
Nc1ccnc(=O)[nH]1	8.83%
OCCCCCCCl	-1.06%

From PubChem BioAssay (Tox21)
